NadD inh: inhibitors of S. aureus NadD, primary screen, biochemical, colorimetric, uHTS. Nicotinate-nucleotide adenylyltransferase NadD (Staphylococcus aureus N315). purified NadD enzyme, colorimetric absorbance read-out. inhibition, % at 20 µM. 0.78% of 360,000 active. AID 602399, 2012; in the data active = inhibition above about 26%
FAS TE block: FAS thioesterase domain inhibitors, primary screen, biochemical, fluorescence intensity, uHTS. recombinant FAS-TE, OMFH fluorogenic substrate, fluorescence endpoint. inhibition, % at 15 µM. 0.67% of 360,000 active. AID 602261, 2012;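 active = compounds whose normalised, plate-corrected inhibition of enzyme fluorescence in the single-dose primary screen is 50% or more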;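 also: 0% = DMSO with enzyme and 100% = substrate without enzyme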
ATG4B inhibitor: ATG4B protease inhibitors, primary screen, biochemical, fluorescence, uHTS | ATG4B cleavage of LC3-PLA2, NBD-HPC fluorescence, 1 h | 0.51% of 340,000 active | inhibition, % at 8.33 µM | Cysteine protease ATG4B (Homo sapiens), Q9Y4P1; in the data active = inhibition above about 40%
SUMO Mot1 rescue: yeast Mot1-301 growth rescue at high temperature, primary screen, SUMOylation pathway inhibitor project, S. cerevisiae, ATP luminescence, 38.5C | growth rescue, % at 18.8 µM | 1% of 320,000 active | S. cerevisiae Mot1-301 growth rescue; percent above DMSO median, 100 means doubled;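 active = every valid replicate shows activation above 250% relative to neutral control wells; inactive = the rest, any valid replicate at or below 250%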;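 also: OY570 slx delta 5 strain wells were the positive control but not used for scaling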
Calb FLC: C. albicans growth inhibition with fluconazole, primary screen, CaCi-2 strain, Alamar Blue fluorescence. C. albicans CaCi-2 (fluconazole-resistant clinical isolate) + fluconazole, 48 h. 0.57% of 300,000 active. growth inhibition, % (concentration not given with the values);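 active = growth inhibition above about 58% in most replicates, limit read from the data, passing the limit was not always enough; inconclusive = exactly half the replicates above a set limit; inactive = most replicates below a set limit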;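 also: all wells also contain fluconazole at 8 µg/ml as a sub-toxic cotreatment; 0% = median of DMSO wells and 100% = median of geldanamycin control wells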
NadD conf: inhibitors of S. aureus NadD, confirmation, biochemical, colorimetric, single concentration; shares compounds with NadD inh; purified S. aureus NadD, colorimetric enzyme assay; inhibition, % at 20 µM; 13% of 2,000 active; AID 624309, 2012; in the data active = inhibition mostly above about 42%, no sharp cut-off; inactive = mostly below about 42%
An asterisk follows results filed as active; ? = inconclusive; · = no result given. Most compounds without a hit are left out; they make up all but 3.1% or so of the library.

SMILES	NadD inh	FAS TE block	ATG4B inhibitor	SUMO Mot1 rescue	Calb FLC	NadD conf
Nc1nc2ccc(Cl)cc2cc1C(=O)NCc1ccc(Oc2ccccc2)cc1	11	0	·	·	·	·
O=C(NNC(=S)NC(=O)c1cccs1)c1ccc(NC(=O)c2ccccc2)cc1	32*	-6	7	-5	21	37
C/C(=N\NC(=O)Cn1ccc(C(F)(F)F)n1)c1ccco1	-3	-4	-12	3	-9	·
c1ccc(C(CN2CCCCC2)Oc2ccccn2)cc1 (stereo not given)	-4	-4	1	·	·	·
O=c1nc2s/c(=C\c3ccc(-c4ccccc4[N+](=O)[O-])o3)c(=O)n2nc1-c1ccccc1	36*	-10	-2	·	19	5
CCOC(=O)N1CCN(CCC(=O)Nc2cccc(C)c2)CC1	-3	-8	2	6	11	·
C=C(C)[C@@H]1CC[C@]2(C(=O)O)CC[C@]3(C)[C@H](CC[C@@H]4[C@@]5(C)CC[C@H](O)C(C)(C)[C@@H]5CC[C@]43C)[C@@H]12	53*	4	15	9	·	13
CCC(C)c1ccc(S(=O)(=O)N2CCN(c3ccccn3)CC2)cc1 (stereo not given)	1	43	-4	-6	-14	·
CCc1ccc(S(=O)(=O)/N=C2\C=C(NS(=O)(=O)c3ccccc3)C(=O)c3ccccc32)cc1	27	-2	-1	·	35	·
O=C1Nc2cc(C(=O)NCCN3CCCCCC3)ccc2S/C1=C/c1ccccc1F	46*	-16	·	·	·	-11
Cc1ccc(-c2nsc3c(N4CCC(C(N)=O)CC4)ncnc23)cc1	31*	-8	11	2	13	6
CC(NCC(=O)Nc1ccccc1C(=O)NC1CC1)c1ccc(S(C)(=O)=O)cc1 (stereo not given)	-3	-7	2	-14	·	·
O=C(Nc1cccc(S(=O)(=O)N2CCCCC2)c1)c1c2c(nc3ccccc13)CCN(Cc1ccccc1)C2	30*	14	-13	11	?	-5
O=C(Nc1ccc(Cl)c(Cl)c1)Nc1ccc([N+](=O)[O-])cn1	34*	16	-4	22	13	6
COc1cccc(/C=C2/C(=O)NN(c3ccc(F)cc3)C2=O)c1	1	-3	-7	26	-10	·
O=C(CNc1cccc2ccccc12)N/N=C/C(Br)=C/c1ccccc1	45*	12	-1	31	-11	24
CN(C)CCCN(C(=O)c1ccc(S(=O)(=O)N2CCc3ccccc32)cc1)c1nc2ccc(Cl)cc2s1	52*	-35	-5	-8	2	28
Cc1nc(C)c(C(=O)OCC(=O)NCc2ccccc2Cl)s1	3	0	11	-5	·	·
O=C(N[C@@H](Cc1ccccc1)C(=O)OCc1ccccc1)c1nc[nH]c1C(=O)N1CCN(c2ccccc2)CC1	30*	21	-5	101	-6	16
COc1ccc(/C=C2\Sc3ccc(C(=O)NCCN4CCCCCC4)cc3N(C)C2=O)cc1	47*	-8	19	-1	4	8
Cc1cccc(N(CC(=O)NCCc2ccccc2)C(=O)CCC(=O)Nc2ccccn2)c1C	-5	-1	-12	6	2	·
CCN(CC)CCCNc1oc(-c2ccccc2[N+](=O)[O-])nc1C#N	-2	-3	5	-13	-3	·
Cc1ccc(Nc2nc(Nc3ccc(C)cc3)nc(SC3=NCCS3)n2)cc1	30*	32	0	0	?	51*
Cc1ccc(C)c2nc(N3CCCC3)c(C#N)cc12	32*	0	-8	-18	·	11
Cc1ccc(NCc2nnc(SCC(=O)c3ccccc3)n2Cc2ccco2)c(C)c1	25*	5	32	·	7	57*
SMILES	NadD inh	FAS TE block	ATG4B inhibitor	SUMO Mot1 rescue	Calb FLC	NadD conf
Nc1nc(CN2CCCCCC2)nc(Nc2ccc(F)cc2)n1	1	-6	-7	·	-4	·
Cc1cccc(C)c1N(CC(=O)NCc1ccccc1)C(=O)c1csnn1	-1	-3	-6	21	-1	·
CCCCC(=O)NC(=S)Nc1cccc(NC(=O)CC)c1	0	-2	-5	·	34	·
Cc1ccc(OCC(=O)N(Cc2ccco2)c2c(N)n(Cc3ccccc3)c(=O)[nH]c2=O)cc1C	2	-6	-5	·	·	·
O=C(Cn1nc(-c2ccccc2)ccc1=O)Nc1ccc(N2CCN(C(=O)c3cccs3)CC2)cc1	29*	7	-15	10	-1	6
COc1ccc(-c2nnc(SCC(=O)Nc3sc4c(c3C#N)CCCC4)n2-c2ccccc2)cc1	41*	-12	9	-13	-5	5
COc1cc(OC)cc(C(=O)Oc2ccc(/C=N/Nc3nc4ccccc4s3)cc2OC)c1	37*	23	15	45	6	10
Cc1csc(NC(=O)c2cc(-c3ccco3)nc3ccccc23)n1	75*	-2	20	736	-14	53*
O=C1CCCC2=C1C(c1ccco1)Nc1ccc(C(=O)c3ccccc3)cc1N2 (stereo not given)	35*	5	4	2	13	2
O=C(CN1C(=O)COc2ccccc2C1=O)c1ccc2c(c1)OCCO2	-10	9	3	88	4	·
COc1ccc(C(=O)Nc2cccc(-c3cc4ccccc4oc3=O)c2)cc1[N+](=O)[O-]	35*	7	23	-28	·	10
Cc1cc(C(=O)NNC(=O)c2ccc(Cl)cc2)c2ccccc2n1	-6	-5	3	-7	·	·
Cc1ccc(C)c(N(C(=O)c2csnn2)C(C(=O)NC2CCCC2)c2cccnc2)c1 (stereo not given)	5	-2	4	-2	1	·
C=CCn1c(SCC(=O)Nc2ccccc2C)nnc1-c1ccncc1	49*	-3	-11	218	-7	6
Nc1nc2c(Br)ccc(Br)c2cc1C(=O)NCc1cccc2ccccc12	41*	7	·	·	·	4
C#CCN(C[C@@H]1[C@@H](OC(=O)Nc2cccs2)[C@@H](OC(=O)Nc2cccs2)Cn2c(=O)n(CCCCCC)c(=O)n21)S(=O)(=O)c1ccc(C)cc1	30*	21	·	·	·	16
COC(=O)c1cc(Br)c(N)cc1OC	2	-1	4	-4	10	·
